The values below come from PubChem BioAssay (NCATS).

Where “and” joins values, the source holds several entries; their conditions need not be identical. Equal values may be shown once. Inconclusive results are not listed. Calls of active or inactive are those of the source. Calls come from the whole dose curve; as a rule, active = well fitted cell-killing curve with a large enough effect; inconclusive = small, poorly fitted or top-dose-only effect; inactive = flat fitted curve, though single readings scatter.

The nature of test [1]: Cell Viability - LYMP2-006 (AID 978).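 Note: cells exposed to compound for 24 hours; nearly all actives have a fitted effect of over 60% in size.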 The settings on record: LYMP2-006 lymphoblastoid cell viability, qHTS; series mostly up to 92.2 µM. Summed up: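 Cells are seeded at 2500 per well and rested 5 hr at 37 C. Compounds are added across a concentration series for 24 hr at 37 C, after which ATP is quantified by luciferase luminescence.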
In general terms: qHTS replaces the single test concentration by a dilution series.

The nature of test [2]: Cell Viability - LYMP2-007 (AID 979).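 Note: cells exposed to compound for 24 h before reading; nearly all actives have a fitted effect of over 60% in size.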 The settings on record: LYMP2-007 lymphoblastoid cell viability; series mostly up to 92.2 µM. The method in brief:
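Acute toxicity is scored as a concentration-dependent fall in intracellular ATP in human lymphoblastoid cells treated 24 hr at 37 C, measured by luciferase luminescence; Hill-equation modelling yields AC50.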

A short description of test [3]: Cell Viability - LYMP2-008 (AID 980). Note: nearly all actives have a fitted effect of over 60% in size. The settings on record: LYMP2-008 lymphoblastoid cell viability, qHTS; series mostly up to 92.2 µM. The method in brief:
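Acute cytotoxicity is scored as concentration-dependent loss of cellular ATP in a human lymphoblastoid line after 24 hr treatment at 37 C. ATP is quantified by luciferase luminescence.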

A short description of test [4]: Cell Viability - LYMP2-010 (AID 981).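 Note: cells exposed to compound for 24 hours at 37 °C; nearly all actives have a fitted effect of over 55% in size.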 The note with it: LYMP2-010 lymphoblastoid cell viability, qHTS; series mostly up to 92.2 µM. Summed up: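 Acute toxicity is scored as a concentration-dependent loss of cellular ATP in human lymphoblastoid cells after 24 hr compound exposure in complete medium. Tetraoctylammonium bromide is the positive control.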
Test [5] in a line: Cell Viability - LYMP2-012 (AID 982).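 Note: cellular ATP by luciferase luminescence where a drop means cytotoxicity; cells exposed to compound for one day before reading; nearly all actives have a fitted effect of over 55% in size.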 The note with it: LYMP2-012 lymphoblastoid cell viability qHTS; series mostly up to 92.2 µM.
The nature of test [6]: Cell Viability - LYMP2-014 (AID 983).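 Note: cells exposed to compound for 24 h at 37 °C; nearly all actives have a fitted effect of over 50% in size.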 The note with it: LYMP2-014 lymphoblastoid cells, viability qHTS; series mostly up to 92.2 µM. The method in brief:
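Decrease in intracellular ATP after 24 hr treatment at 37 C, measured by luciferase luminescence, indicated cytotoxicity. Concentration-response data were fitted with the standard Hill equation to give AC50.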

A short description of test [7]: Cell Viability - LYMP2-016 (AID 984).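 Note: cells exposed to compound for 24 hours at 37 °C; nearly all actives have a fitted effect of over 55% in size.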 The note with it: LYMP2-016 lymphoblastoid cell viability, qHTS; series mostly up to 92.2 µM. The method in brief: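 Cells were seeded at 2500 per well and rested 5 hr before a 24 hr compound exposure at 37 C. Viability was then gauged as cellular ATP by luciferase luminescence, with AC50 values fitted to the Hill equation.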

Test [8] can be described thus: Cell Viability - LYMP2-020 (AID 986).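 Note: cells exposed to compound for 24 h at 37 °C; nearly all actives have a fitted effect of over 55% in size.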 The note with it: series mostly up to 92.2 µM. Summed up:
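Acute cytotoxicity in a human lymphoblastoid line is scored as a concentration-dependent fall in cellular ATP after 24 hr at 37 C in complete medium. The positive control is tetraoctylammonium bromide, and potency is given as Hill-fit AC50.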

Test [9] is described as follows: Cell Viability - LYMP2-022 (AID 987). Note: nearly all actives have a fitted effect of over 55% in size. The settings on record: LYMP2-022 lymphoblastoid cell viability; series mostly up to 92.2 µM. The method in brief:
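Acute toxicity in a human lymphoblastoid line is scored as decreased intracellular ATP after 24 hr compound treatment at 37 C. ATP is measured by CellTiter-Glo luminescence; curves are fitted with the Hill equation to give AC50.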

Test [10] can be described thus: Cell Viability - LYMP2-024 (AID 988). Note: nearly all actives have a fitted effect of over 60% in size. The settings on record: LYMP2-024 lymphoblastoid cell viability; series mostly up to 92.2 µM. Summed up: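 Acute toxicity is measured as concentration-dependent loss of intracellular ATP in a human lymphoblastoid line treated 24 hours at 37 C. Luciferase luminescence quantifies ATP; AC50 values come from standard Hill-equation modelling.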
Potency is the fitted concentration of half-maximal effect.

In the case of `OCCOc1ccccc1`, the Potency entry in test [1], in test [2], in test [3], in test [4], in [5] and in [6] was “inactive” each time. The Potency entry in [7], in [8], in test [9] and in [10] was “inactive” in each case.
Take `Clc1ccc(COC(Cn2ccnc2)c2ccc(Cl)cc2Cl)cc1` (configuration not stated): the Potency in test [2] and in test [3] was 50.1 µM (active) throughout.
Consider `Oc1cccc2cccnc12`, for which the Potency was 25.1 µM (active) and 15.8 µM (active) in [1]; 15.8 µM (active) in test [2]; 15.8 µM (active) and 12.6 µM (active) in test [3]; 12.6 µM (active) and 10 µM (active) in [4]; 15.8 µM (active) and 10 µM (active) in test [5]; 15.8 µM (active) and 12.6 µM (active) in test [6]. Further, the Potency was 15.8 µM (active) in test [7]; 12.6 µM (active) and 10 µM (active) in [8]; 10 µM (active) and 6.31 µM (active) in test [9]; 7.94 µM (active) in [10].
As to `CC(=O)Oc1ccccc1C(=O)Nc1ncc([N+](=O)[O-])s1`, the Potency is 31.6 µM (active) in test [3]; 39.8 µM (active) in test [4]; 39.8 µM (active) in test [5]; 39.8 µM (active) in test [7]; 39.8 µM (active) in test [10].
As to `CC(COc1ccccc1)N(CCCl)Cc1ccccc1` (configuration not stated), the Potency is 50.1 µM (active) in test [1], 39.8 µM (active) in test [2], 39.8 µM (active) in test [3] and 50.1 µM (active) in [8].
In the case of `c1ccc2c(c1)Nc1ccccc1S2`, the Potency entry in test [1], in test [2], in test [3], in test [4], in test [5] and in [6] was “inactive” in each case. In addition, the Potency entry in test [7], in test [8], in test [9] and in test [10] was “inactive” throughout.
For the molecule `N[C@@H](Cc1ccc(N(CCCl)CCCl)cc1)C(=O)O`, the Potency in [1] is 39.8 µM (active); in test [2] it was 25.1 µM (active); in test [3], 31.6 µM (active); in test [4], 31.6 µM (active); in [5] it was 31.6 µM (active); in [6], 31.6 µM (active). Besides, the Potency in test [7] is 25.1 µM (active); in test [8], 39.8 µM (active); in test [9], 15.8 µM (active); in test [10] it was 20 µM (active).
For the molecule `NCC(O)c1ccc(O)cc1` (configuration not stated), the Potency result in test [1], in test [2], in test [3], in test [4], in test [5] and in [6] was “inactive” in each case. For the same molecule, the Potency entry in test [7], in test [8], in test [9] and in test [10] was “inactive” each time.
`CCOP(=S)(OCC)Oc1cc(C)nc(C(C)C)n1`: the Potency result in [1], in [2], in [3], in test [4], in test [5] and in test [6] was “inactive” in each case. For the same molecule, the Potency entry in test [7], in test [8], in test [9] and in [10] was “inactive” in each case.
Regarding `Oc1ccc(Cl)cc1Cc1ccccc1`, the Potency entry in test [1], in [2], in [3], in [4], in [5] and in [6] was “inactive” in each case. Moreover, the Potency entry in [7], in [8], in test [9] and in [10] was “inactive” throughout.
With `C[C@]12C/C(=C/O)C(=O)C[C@@H]1CC[C@@H]1[C@@H]2CC[C@@]2(C)[C@H]1CC[C@]2(C)O`, in [4], the Potency was 50.1 µM (active).
Take `CCCC(C)(COC(N)=O)COC(=O)NC(C)C` (configuration not stated): the Potency entry in test [1], in test [2], in [3], in [4], in test [5] and in [6] was “inactive” in each case. For the same molecule, the Potency entry in test [7], in test [8], in test [9] and in test [10] was “inactive” in each case.
For the molecule `Oc1ccccc1-c1ccccc1`, the Potency result in [1], in [2], in [3], in test [4], in test [5] and in [6] was “inactive” in each case. Also, the Potency result in test [7], in [8], in test [9] and in test [10] was “inactive” each time.
For the molecule `CNCC(O)c1ccc(O)cc1` (configuration not stated), the Potency result in test [1], in test [2], in test [3], in [4], in test [5] and in [6] was “inactive” throughout. Besides, the Potency entry in test [7], in [8], in test [9] and in test [10] was “inactive” in each case.
